Common to all, as to assay: DAPPL (digital affinity profiling via proximity ligation, sequencing); 10 mM Tris-HCl pH 7.5, 50 mM NaCl, 1 mM DTT, 4% glycerol, room temperature, 30 min; GST-TFs on glutathione beads, 16-mer random dsDNA library, 0.1% formaldehyde crosslink after washing; high values mean tight binding
The target of one assay is T1, FLI1 (Homo sapiens, UniProt Q01543 1-452).
T1 sequence: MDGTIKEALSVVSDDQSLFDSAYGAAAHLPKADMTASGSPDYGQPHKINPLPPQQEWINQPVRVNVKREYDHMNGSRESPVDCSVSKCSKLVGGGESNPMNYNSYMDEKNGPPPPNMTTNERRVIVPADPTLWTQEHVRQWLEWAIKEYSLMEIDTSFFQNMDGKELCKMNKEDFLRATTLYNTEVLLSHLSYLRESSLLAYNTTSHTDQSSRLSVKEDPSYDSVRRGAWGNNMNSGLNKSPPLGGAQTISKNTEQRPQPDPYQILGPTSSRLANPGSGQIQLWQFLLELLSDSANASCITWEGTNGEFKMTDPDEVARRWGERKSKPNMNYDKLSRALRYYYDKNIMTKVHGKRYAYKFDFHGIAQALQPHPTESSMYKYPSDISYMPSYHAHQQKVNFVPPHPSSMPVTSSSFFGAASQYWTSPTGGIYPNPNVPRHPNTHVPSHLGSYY
The settings on record: protein: recombinant; tags: N-terminal GST; dsDNA, one strand shown. The essentials:
(§1)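 Yeast served to express human transcription factors as GST fusions, which were then captured on glutathione beads and labelled with DNA barcodes. Pooled with a tag-only sample, they were incubated with 200 nmole of a 16-mer random double-stranded DNA library for 30 min at room temperature in Tris/NaCl/DTT/glycerol buffer, washed, crosslinked with 0.1% formaldehyde, ligated by proximity, amplified by PCR and sequenced. Dividing each hexamer's read frequency for a factor by its frequency for the tag-only sample gives the binding signal.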

The target in another assay is T2, ELK1 (Homo sapiens, UniProt P19419 1-428).
T2 sequence: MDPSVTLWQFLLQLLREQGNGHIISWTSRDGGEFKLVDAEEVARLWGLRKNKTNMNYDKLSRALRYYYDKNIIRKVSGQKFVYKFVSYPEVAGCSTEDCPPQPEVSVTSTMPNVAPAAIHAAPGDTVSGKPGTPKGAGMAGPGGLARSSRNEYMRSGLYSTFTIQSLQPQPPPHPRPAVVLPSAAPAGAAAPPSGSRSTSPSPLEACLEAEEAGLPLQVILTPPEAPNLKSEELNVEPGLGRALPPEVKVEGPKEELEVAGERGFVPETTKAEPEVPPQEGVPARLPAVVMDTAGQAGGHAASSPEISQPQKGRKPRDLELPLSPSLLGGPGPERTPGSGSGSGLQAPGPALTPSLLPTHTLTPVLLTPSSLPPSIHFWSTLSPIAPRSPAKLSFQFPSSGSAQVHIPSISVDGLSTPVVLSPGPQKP
As to conditions: protein: recombinant; tags: N-terminal GST; dsDNA, one strand shown. In short, it runs like this:
as §1

The target in a further assay is T3, GABPA (Homo sapiens, UniProt Q06546 1-454).
T3 sequence: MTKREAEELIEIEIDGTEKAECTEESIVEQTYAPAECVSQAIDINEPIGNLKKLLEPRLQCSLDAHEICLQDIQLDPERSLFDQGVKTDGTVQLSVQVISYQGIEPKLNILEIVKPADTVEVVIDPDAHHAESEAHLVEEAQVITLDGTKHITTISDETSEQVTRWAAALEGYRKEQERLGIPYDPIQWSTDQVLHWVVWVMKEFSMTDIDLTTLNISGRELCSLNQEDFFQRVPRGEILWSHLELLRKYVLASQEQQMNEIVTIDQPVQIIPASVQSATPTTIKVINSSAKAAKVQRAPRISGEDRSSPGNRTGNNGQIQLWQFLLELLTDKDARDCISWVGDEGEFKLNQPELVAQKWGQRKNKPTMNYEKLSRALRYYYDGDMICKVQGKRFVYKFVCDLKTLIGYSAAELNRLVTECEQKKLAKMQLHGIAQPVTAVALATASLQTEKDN
The settings on record: protein: recombinant; tags: N-terminal GST; dsDNA, one strand shown. In short, it runs like this: as §1

Another assay addresses T4, ERG (Homo sapiens, UniProt P11308 1-479).
T4 sequence: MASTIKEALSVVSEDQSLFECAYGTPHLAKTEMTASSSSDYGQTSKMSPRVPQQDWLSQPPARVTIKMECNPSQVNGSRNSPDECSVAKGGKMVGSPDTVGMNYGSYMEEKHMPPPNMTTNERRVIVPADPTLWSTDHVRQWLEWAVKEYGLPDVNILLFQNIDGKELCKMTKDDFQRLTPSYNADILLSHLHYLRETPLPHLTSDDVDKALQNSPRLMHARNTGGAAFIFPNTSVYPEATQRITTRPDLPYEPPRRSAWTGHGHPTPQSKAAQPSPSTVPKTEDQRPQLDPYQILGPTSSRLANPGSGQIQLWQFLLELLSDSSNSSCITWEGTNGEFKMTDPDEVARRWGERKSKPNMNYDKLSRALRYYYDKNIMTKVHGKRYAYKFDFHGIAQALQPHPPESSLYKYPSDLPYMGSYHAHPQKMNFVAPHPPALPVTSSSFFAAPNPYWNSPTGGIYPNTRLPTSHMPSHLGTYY
As to conditions: protein: recombinant; tags: N-terminal GST; dsDNA, one strand shown. In short, it runs like this: as §1

The target in another assay is ELF1 (Homo sapiens, UniProt P32519 1-619). The settings on record: protein: recombinant; tags: N-terminal GST; dsDNA, one strand shown. In short, it runs like this:
as §1

The target of the next assay is T5, EHF (Homo sapiens, UniProt Q9NZC4 1-300).
T5 sequence: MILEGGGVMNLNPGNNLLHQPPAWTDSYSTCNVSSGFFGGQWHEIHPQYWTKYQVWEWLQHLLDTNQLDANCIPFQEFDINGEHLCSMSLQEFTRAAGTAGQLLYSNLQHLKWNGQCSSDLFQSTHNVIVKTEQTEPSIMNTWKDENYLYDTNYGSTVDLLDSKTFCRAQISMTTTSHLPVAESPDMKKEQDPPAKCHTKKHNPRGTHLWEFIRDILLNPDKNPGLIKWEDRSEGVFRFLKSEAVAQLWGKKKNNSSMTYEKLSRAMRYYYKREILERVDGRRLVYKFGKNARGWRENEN
As to conditions: protein: recombinant; tags: N-terminal GST; dsDNA, one strand shown. The essentials:
as §1

Another assay addresses SPI1 (Homo sapiens, UniProt P17947 1-270). The settings on record: protein: recombinant; tags: N-terminal GST; dsDNA, one strand shown. The essentials: as §1
The next assay concerns the target SPIB (Homo sapiens, UniProt Q01892 1-262). The settings on record: protein: recombinant; tags: N-terminal GST; dsDNA, one strand shown. In short, it runs like this: as §1
Another assay concerns the target T6, ELK3 (Homo sapiens, UniProt P41970 1-407).
T6 sequence: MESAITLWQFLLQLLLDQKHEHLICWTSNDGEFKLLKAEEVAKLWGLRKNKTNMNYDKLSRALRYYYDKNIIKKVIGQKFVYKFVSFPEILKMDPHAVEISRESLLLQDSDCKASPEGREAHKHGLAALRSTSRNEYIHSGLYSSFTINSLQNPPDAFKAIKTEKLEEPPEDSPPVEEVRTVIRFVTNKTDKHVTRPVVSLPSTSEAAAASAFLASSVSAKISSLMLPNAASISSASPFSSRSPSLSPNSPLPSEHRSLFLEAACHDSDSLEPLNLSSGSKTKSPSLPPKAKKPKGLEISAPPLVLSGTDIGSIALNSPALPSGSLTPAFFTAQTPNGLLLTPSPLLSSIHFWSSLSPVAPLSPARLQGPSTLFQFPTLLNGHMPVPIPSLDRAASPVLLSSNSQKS
The settings on record: protein: recombinant; tags: N-terminal GST; dsDNA, one strand shown. In short, it runs like this:
as §1

The next assay has as its target T7, FEV (Homo sapiens, UniProt Q99581 1-238).
T7 sequence: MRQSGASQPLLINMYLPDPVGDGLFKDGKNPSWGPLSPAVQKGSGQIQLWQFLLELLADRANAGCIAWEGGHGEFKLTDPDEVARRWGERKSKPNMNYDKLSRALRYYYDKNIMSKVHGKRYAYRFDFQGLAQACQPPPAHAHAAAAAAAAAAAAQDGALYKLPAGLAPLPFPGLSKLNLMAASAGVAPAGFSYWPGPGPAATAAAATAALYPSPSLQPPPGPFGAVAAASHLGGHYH
The settings on record: protein: recombinant; tags: N-terminal GST; dsDNA, one strand shown. In short, it runs like this: as §1

In another assay the target is ETV5 (Homo sapiens, UniProt P41161 1-510). The settings on record: protein: recombinant; tags: N-terminal GST; dsDNA, one strand shown. In short, it runs like this: as §1
Another assay concerns the target HSF1 (Homo sapiens, UniProt Q00613 1-529). As to conditions: protein: recombinant; tags: N-terminal GST; chain copies: 3; dsDNA, one strand shown. The essentials:
as §1

Another assay has as its target T8, SPIC (Homo sapiens, UniProt Q8N5J4 1-248).
T8 sequence: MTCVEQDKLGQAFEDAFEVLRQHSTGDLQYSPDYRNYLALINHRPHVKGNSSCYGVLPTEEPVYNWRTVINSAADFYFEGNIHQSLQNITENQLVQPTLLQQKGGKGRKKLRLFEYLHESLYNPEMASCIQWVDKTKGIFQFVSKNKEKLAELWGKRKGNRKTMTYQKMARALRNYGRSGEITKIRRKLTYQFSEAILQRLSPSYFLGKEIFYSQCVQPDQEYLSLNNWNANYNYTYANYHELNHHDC
As to conditions: protein: recombinant; tags: N-terminal GST; dsDNA, one strand shown. The essentials: as §1

For another assay, the target named is ELF4 (Homo sapiens, UniProt Q99607 1-663). The settings on record: protein: recombinant; tags: N-terminal GST; dsDNA, one strand shown. The essentials:
as §1

The target of another assay is T9, ELK4 (Homo sapiens, UniProt P28324-2 1-405).
T9 sequence: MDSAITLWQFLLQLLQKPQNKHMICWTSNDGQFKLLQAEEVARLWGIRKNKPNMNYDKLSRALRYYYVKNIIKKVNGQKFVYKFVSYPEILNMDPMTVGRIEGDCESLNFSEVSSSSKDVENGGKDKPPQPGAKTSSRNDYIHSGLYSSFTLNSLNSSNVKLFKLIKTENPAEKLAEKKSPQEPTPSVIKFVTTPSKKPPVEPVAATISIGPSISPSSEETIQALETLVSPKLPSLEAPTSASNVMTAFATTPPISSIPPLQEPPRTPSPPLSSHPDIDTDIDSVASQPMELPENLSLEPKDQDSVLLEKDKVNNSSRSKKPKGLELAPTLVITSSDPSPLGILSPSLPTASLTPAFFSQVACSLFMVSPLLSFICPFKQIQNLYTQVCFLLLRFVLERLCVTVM
As to conditions: protein: recombinant; tags: N-terminal GST; dsDNA, one strand shown. The essentials: as §1

The target of a further assay is T10, ELF3 (Homo sapiens, UniProt P78545 1-371).
T10 sequence: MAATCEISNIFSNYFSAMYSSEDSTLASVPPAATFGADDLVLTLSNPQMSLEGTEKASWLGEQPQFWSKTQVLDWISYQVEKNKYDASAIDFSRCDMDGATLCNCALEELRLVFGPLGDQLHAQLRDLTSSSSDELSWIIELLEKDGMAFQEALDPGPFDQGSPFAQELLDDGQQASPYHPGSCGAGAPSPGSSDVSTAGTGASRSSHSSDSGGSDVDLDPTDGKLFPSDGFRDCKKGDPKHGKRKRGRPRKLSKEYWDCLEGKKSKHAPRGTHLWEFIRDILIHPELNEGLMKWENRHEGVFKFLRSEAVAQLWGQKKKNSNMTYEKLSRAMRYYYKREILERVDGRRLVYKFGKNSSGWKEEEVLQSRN
As to conditions: protein: recombinant; tags: N-terminal GST; dsDNA, one strand shown. In short, it runs like this: as §1

In a further assay the target is CRX (Homo sapiens, UniProt O43186 1-299). As to conditions: protein: recombinant; tags: N-terminal GST; dsDNA, one strand shown. The essentials:
as §1

The target of a further assay is ETV1 (Homo sapiens, UniProt P50549 1-477). The settings on record: protein: recombinant; tags: N-terminal GST; dsDNA, one strand shown. The essentials: as §1
Chain of ETV1 (P50549 whole entry): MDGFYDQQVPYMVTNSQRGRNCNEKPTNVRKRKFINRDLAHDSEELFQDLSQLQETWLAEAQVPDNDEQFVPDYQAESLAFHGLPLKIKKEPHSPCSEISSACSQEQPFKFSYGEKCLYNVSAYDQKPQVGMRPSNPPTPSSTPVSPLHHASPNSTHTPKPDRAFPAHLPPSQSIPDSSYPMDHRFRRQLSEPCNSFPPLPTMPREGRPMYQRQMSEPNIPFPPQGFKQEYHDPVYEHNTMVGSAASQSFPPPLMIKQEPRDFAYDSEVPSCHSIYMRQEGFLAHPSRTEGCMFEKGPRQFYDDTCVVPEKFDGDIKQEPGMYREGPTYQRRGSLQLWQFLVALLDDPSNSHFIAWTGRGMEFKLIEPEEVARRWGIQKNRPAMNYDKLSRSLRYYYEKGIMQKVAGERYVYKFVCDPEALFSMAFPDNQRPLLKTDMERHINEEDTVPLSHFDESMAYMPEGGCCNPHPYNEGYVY

Chain of SPIB (Q01892 whole entry): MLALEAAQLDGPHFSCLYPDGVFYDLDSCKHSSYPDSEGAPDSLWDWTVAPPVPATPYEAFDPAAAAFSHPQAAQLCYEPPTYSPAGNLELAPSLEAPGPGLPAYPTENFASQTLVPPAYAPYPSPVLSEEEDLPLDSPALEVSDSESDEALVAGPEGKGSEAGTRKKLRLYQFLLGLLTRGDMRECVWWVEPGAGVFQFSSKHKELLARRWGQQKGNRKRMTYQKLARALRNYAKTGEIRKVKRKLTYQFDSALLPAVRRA
Chain of ELF4 (Q99607 whole entry): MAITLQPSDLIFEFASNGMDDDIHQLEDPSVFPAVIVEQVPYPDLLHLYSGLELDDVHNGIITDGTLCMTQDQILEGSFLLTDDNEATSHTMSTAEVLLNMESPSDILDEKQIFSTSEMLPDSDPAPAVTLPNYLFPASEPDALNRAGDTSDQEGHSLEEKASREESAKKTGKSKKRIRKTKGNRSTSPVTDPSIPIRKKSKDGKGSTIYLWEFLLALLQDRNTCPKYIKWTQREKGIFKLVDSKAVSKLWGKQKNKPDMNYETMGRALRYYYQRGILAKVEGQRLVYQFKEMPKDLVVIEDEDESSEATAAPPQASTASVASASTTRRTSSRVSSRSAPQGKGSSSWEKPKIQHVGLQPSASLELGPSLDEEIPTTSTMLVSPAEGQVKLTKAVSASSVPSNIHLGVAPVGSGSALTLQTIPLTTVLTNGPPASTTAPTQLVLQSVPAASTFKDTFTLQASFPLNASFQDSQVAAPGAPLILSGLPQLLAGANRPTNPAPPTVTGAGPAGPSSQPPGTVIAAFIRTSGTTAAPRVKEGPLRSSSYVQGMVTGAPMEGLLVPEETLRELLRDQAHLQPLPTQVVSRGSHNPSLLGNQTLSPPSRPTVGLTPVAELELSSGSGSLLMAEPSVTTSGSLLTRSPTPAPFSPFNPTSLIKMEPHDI
Chain of HSF1 (Q00613 whole entry): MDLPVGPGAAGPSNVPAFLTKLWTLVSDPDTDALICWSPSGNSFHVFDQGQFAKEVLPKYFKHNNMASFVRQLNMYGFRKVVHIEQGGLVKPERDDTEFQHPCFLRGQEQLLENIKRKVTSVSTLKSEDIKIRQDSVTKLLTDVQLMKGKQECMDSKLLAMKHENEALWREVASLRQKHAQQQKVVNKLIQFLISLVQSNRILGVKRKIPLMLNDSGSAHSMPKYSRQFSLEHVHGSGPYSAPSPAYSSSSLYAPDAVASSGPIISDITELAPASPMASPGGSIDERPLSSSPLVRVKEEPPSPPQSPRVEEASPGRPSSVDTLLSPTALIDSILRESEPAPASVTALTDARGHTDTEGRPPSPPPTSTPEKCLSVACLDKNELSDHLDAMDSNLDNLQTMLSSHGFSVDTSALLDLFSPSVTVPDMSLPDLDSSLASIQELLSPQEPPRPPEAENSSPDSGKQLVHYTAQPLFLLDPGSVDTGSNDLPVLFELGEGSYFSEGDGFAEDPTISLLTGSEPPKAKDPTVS
Chain of ELF1 (P32519 whole entry): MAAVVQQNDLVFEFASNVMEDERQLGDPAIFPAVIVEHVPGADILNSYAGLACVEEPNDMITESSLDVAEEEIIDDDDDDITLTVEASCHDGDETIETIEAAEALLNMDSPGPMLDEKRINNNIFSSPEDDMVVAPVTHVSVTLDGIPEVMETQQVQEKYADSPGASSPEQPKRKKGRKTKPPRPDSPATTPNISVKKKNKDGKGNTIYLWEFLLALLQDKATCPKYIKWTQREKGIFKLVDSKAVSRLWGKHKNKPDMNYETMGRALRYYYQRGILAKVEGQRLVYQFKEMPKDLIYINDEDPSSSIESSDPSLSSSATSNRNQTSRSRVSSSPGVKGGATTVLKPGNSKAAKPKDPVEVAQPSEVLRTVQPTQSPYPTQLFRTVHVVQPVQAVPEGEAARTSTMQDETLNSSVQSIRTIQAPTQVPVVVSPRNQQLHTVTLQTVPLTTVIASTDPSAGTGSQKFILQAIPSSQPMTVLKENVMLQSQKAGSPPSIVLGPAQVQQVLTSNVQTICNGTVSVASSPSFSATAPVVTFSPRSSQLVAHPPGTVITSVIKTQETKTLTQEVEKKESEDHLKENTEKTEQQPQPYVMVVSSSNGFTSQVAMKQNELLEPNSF
Chain of CRX (O43186 whole entry): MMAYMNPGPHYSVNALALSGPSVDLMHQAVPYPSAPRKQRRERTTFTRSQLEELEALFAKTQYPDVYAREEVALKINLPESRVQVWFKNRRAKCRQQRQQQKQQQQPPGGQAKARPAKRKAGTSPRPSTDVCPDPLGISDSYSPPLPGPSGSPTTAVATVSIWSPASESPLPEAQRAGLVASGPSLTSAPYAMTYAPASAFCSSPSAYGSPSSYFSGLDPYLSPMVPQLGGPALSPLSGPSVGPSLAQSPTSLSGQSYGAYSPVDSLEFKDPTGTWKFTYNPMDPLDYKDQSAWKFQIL
Chain of ETV5 (P41161 whole entry): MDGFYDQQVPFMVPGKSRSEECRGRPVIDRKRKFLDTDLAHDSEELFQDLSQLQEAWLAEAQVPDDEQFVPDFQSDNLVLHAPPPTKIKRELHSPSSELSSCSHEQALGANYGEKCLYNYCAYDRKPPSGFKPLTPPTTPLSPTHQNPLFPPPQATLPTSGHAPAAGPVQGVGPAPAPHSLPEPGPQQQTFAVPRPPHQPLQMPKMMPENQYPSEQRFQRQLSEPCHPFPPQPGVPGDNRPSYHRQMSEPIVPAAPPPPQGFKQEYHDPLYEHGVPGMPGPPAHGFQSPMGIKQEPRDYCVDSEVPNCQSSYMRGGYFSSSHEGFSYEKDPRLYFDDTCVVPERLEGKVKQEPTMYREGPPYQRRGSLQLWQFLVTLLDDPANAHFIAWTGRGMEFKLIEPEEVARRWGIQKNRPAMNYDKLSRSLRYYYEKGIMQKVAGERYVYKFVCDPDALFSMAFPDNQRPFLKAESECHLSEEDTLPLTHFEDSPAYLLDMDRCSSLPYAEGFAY

Regarding CTATCG, the binding signal in the assay with FLI1 is 1.13 fold enrichment (6-mer frequency, TF over GST control); with ELK1, 1.14 fold enrichment (6-mer frequency, TF over GST control); with GABPA, 1.05 fold enrichment (6-mer frequency, TF over GST control); with ERG, 1.09 fold enrichment (6-mer frequency, TF over GST control); in the assay with ELF1, 1.11 fold enrichment (6-mer frequency, TF over GST control); in the assay with EHF it was 1.07 fold enrichment (6-mer frequency, TF over GST control). The binding signal in the assay with SPI1 was 1.13 fold enrichment (6-mer frequency, TF over GST control); in the assay with SPIB, 1.11 fold enrichment (6-mer frequency, TF over GST control); with ELK3 it was 1.08 fold enrichment (6-mer frequency, TF over GST control); with FEV, 1.01 fold enrichment (6-mer frequency, TF over GST control); with ETV5, 1.06 fold enrichment (6-mer frequency, TF over GST control); with HSF1, 1.17 fold enrichment (6-mer frequency, TF over GST control). For the same sequence, the binding signal is 1.04 fold enrichment (6-mer frequency, TF over GST control) with SPIC; 1.15 fold enrichment (6-mer frequency, TF over GST control) in the assay with ELF4; 1.09 fold enrichment (6-mer frequency, TF over GST control) with ELK4; 1.22 fold enrichment (6-mer frequency, TF over GST control) in the assay with ELF3; 1.08 fold enrichment (6-mer frequency, TF over GST control) in the assay with CRX; 1.13 fold enrichment (6-mer frequency, TF over GST control) in the assay with ETV1.

These data come from publication PMC7862700, “An all-to-all approach to the identification of sequence-specific readers for epigenetic DNA modifications on cytosine”.
